TDP1 cell CPT: DT40-hTDP1 cell growth loss with CPT | AID 686979 | 12% of 420,000 active | chicken DT40 Tdp1-/-;hTDP1 cells + 20 nM CPT, ATP luminescence, 48 h | Potency, µM (series often up to 46.2 µM), usual class: inhibitors; note: nearly all actives have a fitted effect of over 55% in size
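Chicken DT40 Tdp1-/- cells complemented with human TDP1, 400 cells/well, exposed to compounds plus 20 nM camptothecin for at least 48 h at 37 C; viability read as ATP content by CellTiter-Glo luminescence.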
HT1080NT lethal: kills 2HG-producing HT-1080-NT fibrosarcoma cells; HT-1080-NT fibrosarcoma viability, CellTiter-Glo ATP luminescence, 48 h; Potency, µM (series often up to 46.1 µM), actives largely listed as cytotoxic; 1.6% of 360,000 active;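 note: NT is the 2HG producing partner of a matched IDH1 knockdown line; nearly all actives have a fitted effect of over 55% in size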
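Read-out is CellTiter-Glo luminescence after 10 minutes at room temperature, following 48 hours' compound treatment of HT-1080-NT cells (750 cells/well, RPMI, 5% FBS, 37 degrees C).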
IL1B secr inh: blocks inflammasome-driven IL-1 beta release. activity change, % at 57.5 µM. THP-1 LPS/ATP IL-1B secretion, AlphaLISA, 16 h; hits give low values. 4.7% of 360,000 active; in the data active = activity change below about -50%; inconclusive = mostly about -30% to -49%
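Secreted IL-1B measured by AlphaLISA bead assay after 16 h compound exposure of THP-1 cells; compounds (final up to 57.5 uM) added 1 h before LPS (250 ng/mL) and ATP (1.25 mM) stimulation; lower signal means less secretion.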
TDP1 cell noCPT: qHTS for Inhibitors of human tyrosyl-DNA phosphodiesterase 1 (TDP1): qHTS in cells in absence of CPT; DT40 Tdp1-/- hTDP1 cells, no CPT, ATP luminescence, 48 h; 15% of 420,000 active; Potency, µM (top dose mostly 46.2 µM), hits mostly inhibitors; note: nearly all actives have a fitted effect of over 55% in size
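DT40 Tdp1-/-;hTDP1 cells, no CPT (DMSO vehicle only), 400 cells/well; compounds pin-transferred; ≥48 hr, 37 °C; CellTiter-Glo 30 min RT dark, luminescence read.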
HT1080 IDH1KD tx: kills HT-1080 cells with IDH1 knockdown; AID 686971; 2% of 360,000 active; Potency, µM (series often up to 46.1 µM), usual class: cytotoxic; HT-1080 IDH1 knockdown viability, ATP luminescence, 48 h
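Using the IDH1-knockdown HT-1080 line run in the same batch and compound series as the NT line, viability after 48 h at 37 °C was determined by CellTiter-Glo luminescence and expressed as % activity.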
Of the large screens only hits and unclear results are named; the others gave an inactive call. Only some compounds are listed: those with a hit (about 19% of all), similar ones and a draw of the others. Unless noted, calls come from the whole dose curve; as a rule, active = well fitted curve in the direction sought with a large enough effect; inconclusive = small, poorly fitted or top-dose-only effect, or another doubt; inactive = no such curve, though single readings can be large; an effect the other way counts as inactive or inconclusive.

Cc1cnc(C2OCCO2)c2cccc([N+](=O)[O-])c12	TDP1 cell noCPT inconclusive
Cc1ccccc1Oc1ccc2c(c1)[C@@H]1C[C@H](N(C)C(=O)c3ccc(C#N)cc3)[C@H]([C@H](C)O)C(=O)N1CC2	TDP1 cell CPT inconclusive, TDP1 cell noCPT inconclusive
Cc1nnsc1Sc1ccccc1	HT1080 IDH1KD tx inconclusive
Cc1ccc(C)c(N2CCN(C(=O)c3ccc(CS(=O)(=O)c4ccccc4C)o3)CC2)c1	TDP1 cell CPT 18.4µM, HT1080NT lethal inconclusive, TDP1 cell noCPT 18.4µM, HT1080 IDH1KD tx 10µM
COC(=O)c1cc(OC)c(OC)cc1NCC(=O)Nc1cccc(C(F)(F)F)c1	TDP1 cell noCPT inconclusive
CC(C)c1cccc(-c2csc(C(O)c3ccco3)n2)c1 (centres undefined)	TDP1 cell CPT inconclusive, TDP1 cell noCPT inconclusive
COc1ccc(C(O)c2nccn2Cc2ccccc2)cc1 (centres undefined)	none
Cc1ccc(-c2csc3nc(-c4ccncc4)[nH]c(=O)c23)cc1	TDP1 cell CPT 4.1µM, TDP1 cell noCPT 2.6µM
Cc1ccc(NC(=O)C2CCCN2C(=O)OCc2ccccc2)c(O)c1 (centres undefined)	none
Cc1cc(Cl)nc(-c2ccccc2O)n1	IL1B secr inh inconclusive
CC1CCCCC1NC(=O)c1ccc(NC2=NC3CS(=O)(=O)CC3S2)cc1 (centres undefined)	none
Cc1ccc(C2CC(=O)Nc3cc4c(cc32)OCCO4)cc1 (centres undefined)	none (no result: HT1080NT lethal, IL1B secr inh, HT1080 IDH1KD tx)
COCCCN(C(=S)NC(=O)c1ccc(C(C)(C)C)cc1)c1c(N)n(Cc2ccccc2)c(=O)[nH]c1=O	none
Cc1ccc(C(=O)N/C(=C\c2cccnc2)c2nc3ccccc3[nH]2)cc1	TDP1 cell CPT inconclusive, TDP1 cell noCPT inconclusive
COc1ccc(C(=O)/C=C/c2ccc(F)cc2)c(OC(=O)c2ccc([N+](=O)[O-])cc2)c1	TDP1 cell CPT inconclusive, HT1080NT lethal inconclusive, IL1B secr inh -94, TDP1 cell noCPT 21µM, HT1080 IDH1KD tx inconclusive
O=C(NCCO)C(=O)NCC(c1cccs1)S(=O)(=O)c1ccc(F)cc1 (centres undefined)	none
CCC/C=C/c1ccc(CN2C(C)C(=O)N(Cc3cn(CCC4OCCO4)nn3)CCS2(=O)=O)cc1 (centres undefined)	TDP1 cell CPT inconclusive, TDP1 cell noCPT 14.6µM
OC(c1ccc(-c2ccccc2)cc1)c1ncc(-c2ccccc2F)[nH]1 (centres undefined)	TDP1 cell CPT inconclusive, HT1080NT lethal inconclusive, TDP1 cell noCPT inconclusive, HT1080 IDH1KD tx inconclusive
CCOC(=O)[C@]12CCC=C1N(Cc1cccc3ccccc13)C(=O)[C@H](CC(=O)NCCc1ccccc1OC)C2	TDP1 cell CPT inconclusive, IL1B secr inh inconclusive, TDP1 cell noCPT 18.4µM
COc1cc(C2=NOC(C(=O)Nc3ccc(C)cc3)C2)cc(OC)c1OC (centres undefined)	TDP1 cell CPT 12.6µM, TDP1 cell noCPT 11.2µM
O=C(CCl)Nc1cn(-c2ccccc2)nc1-c1ccccc1	TDP1 cell CPT 2.91µM, HT1080NT lethal inconclusive, IL1B secr inh -97.5, TDP1 cell noCPT 3.66µM
Cc1cc(C)cc(NC(=O)CSc2nc(-c3ccccc3)c3cc(F)ccc3n2)c1	TDP1 cell CPT 18µM, TDP1 cell noCPT 18µM (no result: HT1080NT lethal, IL1B secr inh, HT1080 IDH1KD tx)
O=C(c1cc(COc2ccc(F)cc2Cl)on1)N(Cc1ccncc1)CC1CCCO1 (centres undefined)	TDP1 cell CPT inconclusive, TDP1 cell noCPT inconclusive
COCC(=O)N1CCC2(CC1)CCN(C(=O)NC(C)C)CC2	none (no result: HT1080NT lethal, IL1B secr inh, HT1080 IDH1KD tx)
C=CCNC(=S)N/N=C/c1ccc(OCc2ccccc2Cl)cc1	TDP1 cell CPT inconclusive, HT1080NT lethal 3.2µM, HT1080 IDH1KD tx 3.2µM
Cn1c(=O)c2c(nc(NCc3ccc4c(c3)OCO4)n2C)n(C)c1=O	TDP1 cell CPT inconclusive
Cc1ccc(CN=C(Nc2ccccc2)NC2CCCCC2)cc1	TDP1 cell CPT 21µM, IL1B secr inh -87, TDP1 cell noCPT 21µM, HT1080 IDH1KD tx inconclusive
Oc1ccc(N2CCN(c3ncnc4sc(-c5ccccc5)cc34)CC2)cc1	TDP1 cell CPT inconclusive, HT1080NT lethal 13µM, IL1B secr inh -70, TDP1 cell noCPT 23µM, HT1080 IDH1KD tx inconclusive
CCCN1C(=O)c2[nH]nc(-c3cc(Cl)c(C)cc3O)c2C1c1ccc(O)c(OC)c1 (centres undefined)	TDP1 cell CPT inconclusive, HT1080NT lethal inconclusive, TDP1 cell noCPT inconclusive, HT1080 IDH1KD tx 16µM
CCCOc1ccc(CCc2n[nH]c(=S)n2Cc2ccccc2)cc1	TDP1 cell CPT inconclusive, HT1080NT lethal inconclusive, TDP1 cell noCPT 21µM, HT1080 IDH1KD tx inconclusive
Cc1ccc(-c2noc(CN(C3CCCCC3)S(=O)(=O)c3ccc(F)cc3)n2)cc1	TDP1 cell CPT inconclusive, TDP1 cell noCPT 18µM (no result: HT1080NT lethal, IL1B secr inh, HT1080 IDH1KD tx)
Cc1nc(SCC(=O)N2CCN(c3ccccn3)CC2)c(C#N)c(C)c1C	none
COc1ccc(Cl)cc1C(=O)C1CCCN(Cc2cnc(N3CCOCC3)s2)C1 (centres undefined)	TDP1 cell CPT inconclusive, TDP1 cell noCPT 29µM
COc1cccc(NC(=O)CCc2nc(-c3cc(OC)c(OC)c(OC)c3)no2)c1	TDP1 cell CPT 18µM, TDP1 cell noCPT 16µM (no result: HT1080NT lethal, IL1B secr inh, HT1080 IDH1KD tx)
COc1ccc(NC(=O)N(C)C[C@H]2OCCCC[C@H](C)Oc3ccc(NC(=O)Nc4ccc5c(c4)OCO5)cc3C(=O)N([C@@H](C)CO)C[C@@H]2C)cc1	TDP1 cell CPT 20.6µM, TDP1 cell noCPT inconclusive
C/C(Cc1ccccc1)=N\NC(=O)CNC(=O)c1ccc(Cl)cc1	none
COc1cc(O)ccc1-c1nc2cc(C)ccn2c1Nc1ccccc1C	TDP1 cell CPT 13µM, TDP1 cell noCPT 25.9µM (no result: HT1080NT lethal, IL1B secr inh, HT1080 IDH1KD tx)
CCC(=O)N1c2ccccc2C(C)(c2ccccc2)CC1(C)C (centres undefined)	none (no result: HT1080NT lethal, IL1B secr inh, HT1080 IDH1KD tx)
COc1ccccc1N1CCN(C(=O)c2ccc(C(C)(C)C)cc2)CC1	TDP1 cell CPT 4.6µM, HT1080NT lethal inconclusive, TDP1 cell noCPT 5.8µM, HT1080 IDH1KD tx inconclusive
Cc1nc(N2CCN(S(=O)(=O)c3cccc4nonc34)CC2)c2c3c(sc2n1)CCCC3	TDP1 cell CPT inconclusive, TDP1 cell noCPT 16µM
C=CCC1NS(=O)(=O)OCC1C(C)C (centres undefined)	TDP1 cell noCPT inconclusive
CC(C)c1cc(C(=O)N2CCCC(N3CCN(c4ccc(F)cc4)CC3)C2)n(C)n1 (centres undefined)	TDP1 cell CPT 16µM, TDP1 cell noCPT inconclusive
COc1ccc(NC(=O)C2(C)Cc3c(-c4ccc(C(N)=O)cc4)ccnc3O2)cn1 (centres undefined)	TDP1 cell CPT inconclusive, TDP1 cell noCPT inconclusive, HT1080 IDH1KD tx inconclusive
O=C(c1ccc(Cn2c(=S)[nH]c3ccc(Br)cc3c2=O)cc1)N1CCN(C2CCCCC2)CC1	TDP1 cell CPT inconclusive, TDP1 cell noCPT inconclusive

Screening data from PubChem BioAssay.
